Screening results (PubChem BioAssay)
Ba/F3 V617F tox = reduced viability of JAK2V617F-dependent Ba/F3 cells, primary screen, JAK2V617F inhibitor project, cell-based, Ba/F3 EpoR-JAK2V617F, luminescence | inhibition, % at 5.6 µM | AID 1446, 2008 | actives 1.1% (n = 220,000) | ATP luminescence;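 active means inhibition above the campaign mean plus 3 SD over all tested compounds, cut at about 24% in these data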;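 further: cytokine-independent growth of Ba/F3 cells driven by EpoR plus mutant JAK2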
BaF3 tox = parental Ba/F3 cell viability inhibition, counter-screen for JAK2V617F inhibitor project, murine pro-B, CellTiter-Glo luminescence; CellTiter-Glo ATP luminescence; inhibition, % at 5.6 µM; actives 1.1% (n = 220,000);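 active means inhibition above a per-campaign cutoff, the mean inhibition of all tested compounds plus 3 SD, cut at about 27% in these data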
IEC-6 tox = cytotoxicity in IEC-6 intestinal epithelial cells, primary screen, cytotoxicity control for KLF5 inhibitor project, cell-based, luminescence; inhibition, % at 5 µM; actives 0.78% (n = 290,000); IEC-6 cytotoxicity, luminescence viability; AID 1825, 2009; in the data active means inhibition above about 22%
APP transl inh = inhibitors of APP translation via 5'UTR reporter, primary screen, APP 5'UTR luciferase, SH-SY5Y cells. SH-SY5Y APP 5'UTR-luciferase reporter, luminescence. inhibition, % at 2 µM. actives 0.82% (n = 190,000);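 active means inhibition above a set limit, derived from the sample mean plus 3 SD, cut at about 45% in these data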
aSyn 5UTR inh = MLPCN primary screen, SNCA 5' untranslated region; actives 0.82% (n = 300,000); AID 1813, 2009; alpha-synuclein 5'UTR reporter, inhibitor activity; inhibition, % (tested at 7.5 µM); in the data active means inhibition above about 60%;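 further: H4 neuroglioblastoma cells stably carrying SNCA 5'UTR luciferase fusion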
KLF5 inhibitor = KLF5 expression inhibitors, primary screen, DLD-1 cells, luminescence | AID 1700, 2009 | inhibition, % at 5 µM | actives 0.23% (n = 290,000) | DLD-1 KLF5 promoter-luciferase reporter;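 active means inhibition above a per-plate limit of that plate's mean compound inhibition plus 3 SD, cut at about 60% in these data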;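 further: higher means less KLF5 promoter-driven luciferase light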
Numbers stand for hits. Sampled rows, rich in hits. Any-hit rate of the full collection: about 2.2%.

O=c1[nH]c(COc2ccccc2)nc2ccccc12 was read as IEC-6 tox inactive, aSyn 5UTR inh inactive and KLF5 inhibitor inactive.
Cc1nc2cc(C)c(C)cc2s1 was read as Ba/F3 V617F tox inactive, BaF3 tox inactive, IEC-6 tox inactive, APP transl inh inactive, aSyn 5UTR inh inactive and KLF5 inhibitor inactive.
For COc1cc(/C=C(\C#N)c2[nH]nc(N)c2C#N)cc(OC)c1O the results were Ba/F3 V617F tox inactive, BaF3 tox inactive, IEC-6 tox inactive, APP transl inh 49, aSyn 5UTR inh inactive and KLF5 inhibitor inactive.
Screening Cc1ccc(/C=C2\SC(=S)N(CCCC(=O)NNC(=O)c3ccccc3O)C2=O)cc1 returned Ba/F3 V617F tox inactive, BaF3 tox inactive, IEC-6 tox inactive, aSyn 5UTR inh 106.6 and KLF5 inhibitor inactive.
For CC1(C)N=C(N)N=C(N)N1c1cccc(CN)c1 the results were Ba/F3 V617F tox 61.5, BaF3 tox 57.9, IEC-6 tox inactive, aSyn 5UTR inh inactive and KLF5 inhibitor inactive.
For O=C(CCCc1ccccc1)N=C1SC2CS(=O)(=O)CC2N1c1ccccc1F (stereo unspecified) the results were IEC-6 tox inactive, aSyn 5UTR inh inactive and KLF5 inhibitor inactive.
Screening Cc1nn(C)c(C)c1CN(Cc1nc(CCC(C)C)no1)C(C)C returned Ba/F3 V617F tox 53, BaF3 tox 81, IEC-6 tox inactive, APP transl inh inactive, aSyn 5UTR inh inactive and KLF5 inhibitor inactive.
For CC(=O)c1ccc(NC(=O)[C@@H]2CCCN2C(=O)OC(C)(C)C)cc1 the results were IEC-6 tox inactive, aSyn 5UTR inh inactive and KLF5 inhibitor inactive.
`COc1cc(C(=O)Oc2ccccc2/C=N/NC(=O)c2ccc(C)c(Cl)c2)cc(OC)c1OC` gave Ba/F3 V617F tox inactive, BaF3 tox inactive, IEC-6 tox inactive, APP transl inh 50, aSyn 5UTR inh 84 and KLF5 inhibitor inactive.
Cc1ccccc1CSc1nc2[nH]ncc2c(=O)[nH]1 was read as Ba/F3 V617F tox inactive, BaF3 tox inactive, IEC-6 tox inactive, APP transl inh inactive, aSyn 5UTR inh inactive and KLF5 inhibitor inactive.
For O=C(N/N=C/c1ccc([N+](=O)[O-])o1)c1cc(-c2ccncc2)nc2ccccc12 the results were Ba/F3 V617F tox inactive, BaF3 tox inactive, IEC-6 tox inactive, APP transl inh inactive, aSyn 5UTR inh inactive and KLF5 inhibitor inactive.
`CNC[C@@H](CC1CCCCC1)NC[C@H](CC(C)C)NCCc1cccc(C(F)(F)F)c1` gave IEC-6 tox inactive, aSyn 5UTR inh 122 and KLF5 inhibitor inactive.
For CN(C)C(CNC(=O)c1ccc(S(=O)(=O)N(C)C)cc1)Cc1ccccc1 (stereo unspecified) the results were Ba/F3 V617F tox inactive, BaF3 tox inactive, IEC-6 tox inactive, APP transl inh inactive, aSyn 5UTR inh inactive and KLF5 inhibitor inactive.
`CCOc1ccccc1-n1c(SCC(=O)Nc2ccc(CC)cc2)nc2n[nH]c(C)c2c1=N` gave Ba/F3 V617F tox inactive, BaF3 tox inactive, IEC-6 tox inactive, APP transl inh inactive, aSyn 5UTR inh 84 and KLF5 inhibitor inactive.
Screening Cc1ccc(S(=O)(=O)NCC(=O)N(CC2CCCO2)C(C(=O)NC2CCCCC2)C(C)C)cc1 (stereo unspecified) returned IEC-6 tox inactive, aSyn 5UTR inh inactive and KLF5 inhibitor inactive.
`CC(C)n1cc(CN2CCC(n3nccc3NC(=O)C3CCCC3)CC2)cn1` gave IEC-6 tox inactive, aSyn 5UTR inh inactive and KLF5 inhibitor inactive.
COc1ccc(CCNC(=O)CCn2c(=O)c3cccn3c3cccnc32)cc1OC was read as IEC-6 tox inactive, aSyn 5UTR inh inactive and KLF5 inhibitor inactive.
For O=C(O)c1c(-c2ccc(Cl)cc2)cn2ccccc12 the results were Ba/F3 V617F tox inactive, BaF3 tox 53, IEC-6 tox inactive, APP transl inh inactive, aSyn 5UTR inh inactive and KLF5 inhibitor inactive.
Screening O=C1C(Cl)=C(NC(=O)c2ccccc2)C(=O)C(Cl)=C1NC(=O)c1ccccc1 returned IEC-6 tox 100.1, aSyn 5UTR inh inactive and KLF5 inhibitor inactive.
CCn1c2ccccc2c2cc(NC(=O)CSc3nnc(-c4cccc(F)c4)o3)ccc21 was read as Ba/F3 V617F tox inactive, BaF3 tox inactive, IEC-6 tox inactive, APP transl inh 47, aSyn 5UTR inh inactive and KLF5 inhibitor inactive.
